# In article PMC7862700, “An all-to-all approach to the identification of sequence-specific readers for epigenetic DNA modifications on cytosine”:
# Columns and labels:
# Test in all cases: DAPPL (digital affinity profiling via proximity ligation, sequencing); 10 mM Tris-HCl pH 7.5, 50 mM NaCl, 1 mM DTT, 4% glycerol, room temperature, 30 min; GST-TFs on glutathione beads, 16-mer random dsDNA library, 0.1% formaldehyde crosslink after washing; high values mean tight binding
# FEV = molecular target: T1, FEV (Homo sapiens, UniProt Q99581 1-238); settings: protein: recombinant; tags: N-terminal GST; dsDNA, one strand shown
# T1 sequence: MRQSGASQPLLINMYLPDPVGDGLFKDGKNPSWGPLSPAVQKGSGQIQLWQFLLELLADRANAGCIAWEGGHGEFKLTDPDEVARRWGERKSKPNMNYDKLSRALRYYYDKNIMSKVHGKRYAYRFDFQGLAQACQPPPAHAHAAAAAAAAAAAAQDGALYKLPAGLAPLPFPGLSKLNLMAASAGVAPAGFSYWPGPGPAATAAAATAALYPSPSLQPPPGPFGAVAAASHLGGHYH
# Summary of the method: (§1)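 Human transcription factors were made in yeast as GST fusions, captured on glutathione beads and barcoded with DNA. With a tag-only sample included, the pool was incubated with 200 nmole of a random double-stranded 16-mer DNA library in Tris/NaCl/DTT/glycerol buffer at room temperature for 30 min, then crosslinked with 0.1% formaldehyde after washing, ligated by proximity, amplified and sequenced. For binding signal, each hexamer's read frequency for a factor is divided by its frequency for the tag-only sample.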
# CRX = CRX (Homo sapiens, UniProt O43186 1-299); settings: protein: recombinant; tags: N-terminal GST; dsDNA, one strand shown
# CRX, sequence (O43186 whole entry): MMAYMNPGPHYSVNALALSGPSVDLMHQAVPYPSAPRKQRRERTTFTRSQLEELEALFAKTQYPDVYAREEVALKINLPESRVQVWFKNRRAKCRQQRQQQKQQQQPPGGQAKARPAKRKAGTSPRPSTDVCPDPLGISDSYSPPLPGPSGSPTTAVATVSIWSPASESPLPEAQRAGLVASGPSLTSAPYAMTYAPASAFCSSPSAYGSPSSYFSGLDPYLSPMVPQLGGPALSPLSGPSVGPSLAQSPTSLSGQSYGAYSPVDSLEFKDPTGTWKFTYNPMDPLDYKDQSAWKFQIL
# Summary of the method: as §1
# ETS2 = molecular target: T2, ETS2 (Homo sapiens, UniProt P15036 1-469); settings: protein: recombinant; tags: N-terminal GST; dsDNA, one strand shown
# T2 sequence: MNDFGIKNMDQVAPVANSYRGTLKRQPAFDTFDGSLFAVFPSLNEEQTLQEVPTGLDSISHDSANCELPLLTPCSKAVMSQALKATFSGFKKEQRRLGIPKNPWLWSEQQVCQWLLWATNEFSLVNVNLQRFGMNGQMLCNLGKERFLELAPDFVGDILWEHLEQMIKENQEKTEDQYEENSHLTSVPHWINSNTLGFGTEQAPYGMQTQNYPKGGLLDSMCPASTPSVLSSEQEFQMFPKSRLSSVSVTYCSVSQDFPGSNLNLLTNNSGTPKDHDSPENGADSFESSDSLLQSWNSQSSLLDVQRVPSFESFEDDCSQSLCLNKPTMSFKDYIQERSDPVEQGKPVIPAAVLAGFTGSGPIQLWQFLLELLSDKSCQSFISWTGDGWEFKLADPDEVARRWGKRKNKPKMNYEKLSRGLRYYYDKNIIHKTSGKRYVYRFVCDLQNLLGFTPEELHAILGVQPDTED
# Summary of the method: as §1
# ELF5 = molecular target: T3, ELF5 (Homo sapiens, UniProt Q9UKW6-2 1-255); settings: protein: recombinant; tags: N-terminal GST; dsDNA, one strand shown
# T3 sequence: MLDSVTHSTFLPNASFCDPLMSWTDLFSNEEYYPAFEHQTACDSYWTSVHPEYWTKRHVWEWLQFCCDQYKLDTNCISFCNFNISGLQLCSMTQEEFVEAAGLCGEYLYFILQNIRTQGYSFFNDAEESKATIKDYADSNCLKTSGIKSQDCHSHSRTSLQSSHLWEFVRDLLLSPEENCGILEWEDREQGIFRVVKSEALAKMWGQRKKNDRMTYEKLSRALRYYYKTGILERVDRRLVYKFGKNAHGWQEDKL
# Summary of the method: as §1
# SPDEF = molecular target: T4, SPDEF (Homo sapiens, UniProt O95238 1-335); settings: protein: recombinant; tags: N-terminal GST; dsDNA, one strand shown
# T4 sequence: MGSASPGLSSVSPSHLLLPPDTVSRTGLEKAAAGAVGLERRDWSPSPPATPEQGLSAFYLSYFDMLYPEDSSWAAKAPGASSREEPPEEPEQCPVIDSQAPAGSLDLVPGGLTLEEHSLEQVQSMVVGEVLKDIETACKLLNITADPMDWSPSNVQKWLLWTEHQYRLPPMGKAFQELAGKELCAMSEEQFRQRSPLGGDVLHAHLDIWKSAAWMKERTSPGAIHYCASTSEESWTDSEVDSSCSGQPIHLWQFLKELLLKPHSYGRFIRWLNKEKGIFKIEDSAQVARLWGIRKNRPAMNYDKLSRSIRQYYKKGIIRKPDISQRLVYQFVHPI
# Summary of the method: as §1
# HSF1 = HSF1 (Homo sapiens, UniProt Q00613 1-529); settings: protein: recombinant; tags: N-terminal GST; chain copies: 3; dsDNA, one strand shown
# HSF1, sequence (Q00613 whole entry): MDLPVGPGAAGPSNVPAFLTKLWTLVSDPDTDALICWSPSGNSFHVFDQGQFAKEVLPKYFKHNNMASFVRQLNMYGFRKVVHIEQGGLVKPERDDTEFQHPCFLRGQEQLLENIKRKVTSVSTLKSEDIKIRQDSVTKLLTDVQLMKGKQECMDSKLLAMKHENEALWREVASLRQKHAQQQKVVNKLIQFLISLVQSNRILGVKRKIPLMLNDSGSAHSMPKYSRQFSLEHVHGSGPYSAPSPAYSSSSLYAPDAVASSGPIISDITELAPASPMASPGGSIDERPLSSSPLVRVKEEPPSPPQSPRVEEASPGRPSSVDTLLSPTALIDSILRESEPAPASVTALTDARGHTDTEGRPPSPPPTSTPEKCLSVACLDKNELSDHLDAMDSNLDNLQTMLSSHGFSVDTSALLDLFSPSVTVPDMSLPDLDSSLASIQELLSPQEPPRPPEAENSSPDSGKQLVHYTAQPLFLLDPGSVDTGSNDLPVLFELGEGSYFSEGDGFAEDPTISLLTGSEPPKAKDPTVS
# Summary of the method: as §1
sequence,measurement,setting,value
CCACAG,binding signal,FEV,"1.01 fold enrichment (6-mer frequency, TF over GST control)"
TCGTTA,binding signal,CRX,"1.1 fold enrichment (6-mer frequency, TF over GST control)"
TTGACG,binding signal,FEV,"1.1 fold enrichment (6-mer frequency, TF over GST control)"
same,binding signal,CRX,"1.01 fold enrichment (6-mer frequency, TF over GST control)"
same,binding signal,ETS2,"1.08 fold enrichment (6-mer frequency, TF over GST control)"
same,binding signal,ELF5,"1.07 fold enrichment (6-mer frequency, TF over GST control)"
CACACC,binding signal,FEV,"1.07 fold enrichment (6-mer frequency, TF over GST control)"
same,binding signal,SPDEF,"1.02 fold enrichment (6-mer frequency, TF over GST control)"
same,binding signal,ELF5,"1.03 fold enrichment (6-mer frequency, TF over GST control)"
TGGCCA,binding signal,FEV,"1.13 fold enrichment (6-mer frequency, TF over GST control)"
same,binding signal,ETS2,"1.07 fold enrichment (6-mer frequency, TF over GST control)"
CAAGCT,binding signal,CRX,"1.1 fold enrichment (6-mer frequency, TF over GST control)"
GCAGCC,binding signal,FEV,"1.03 fold enrichment (6-mer frequency, TF over GST control)"
GTGGCA,binding signal,FEV,"1.09 fold enrichment (6-mer frequency, TF over GST control)"
TGTGAT,binding signal,CRX,"1.12 fold enrichment (6-mer frequency, TF over GST control)"
same,binding signal,ETS2,"1.09 fold enrichment (6-mer frequency, TF over GST control)"
same,binding signal,SPDEF,"1.06 fold enrichment (6-mer frequency, TF over GST control)"
GACGAC,binding signal,ETS2,"1.02 fold enrichment (6-mer frequency, TF over GST control)"
same,binding signal,SPDEF,"1.04 fold enrichment (6-mer frequency, TF over GST control)"
same,binding signal,ELF5,"1.02 fold enrichment (6-mer frequency, TF over GST control)"
CGGCCC,binding signal,FEV,"1 fold enrichment (6-mer frequency, TF over GST control)"
CGCGGC,binding signal,FEV,"1.06 fold enrichment (6-mer frequency, TF over GST control)"
same,binding signal,SPDEF,"1.04 fold enrichment (6-mer frequency, TF over GST control)"
TGATTG,binding signal,ETS2,"1.01 fold enrichment (6-mer frequency, TF over GST control)"
CATGGC,binding signal,FEV,"1.04 fold enrichment (6-mer frequency, TF over GST control)"
ACCGTT,binding signal,SPDEF,"1.01 fold enrichment (6-mer frequency, TF over GST control)"
AGTTTT,binding signal,ELF5,"1.01 fold enrichment (6-mer frequency, TF over GST control)"
GCCGTC,binding signal,SPDEF,"1.03 fold enrichment (6-mer frequency, TF over GST control)"
ATCGAG,binding signal,HSF1,"1.49 fold enrichment (6-mer frequency, TF over GST control)"
GACTCA,binding signal,FEV,"1 fold enrichment (6-mer frequency, TF over GST control)"
GGGAAT,binding signal,HSF1,"1.09 fold enrichment (6-mer frequency, TF over GST control)"
CGAGTA,binding signal,HSF1,"1.1 fold enrichment (6-mer frequency, TF over GST control)"
CAGCGC,binding signal,ETS2,"1.1 fold enrichment (6-mer frequency, TF over GST control)"
TCCGAG,binding signal,HSF1,"1.03 fold enrichment (6-mer frequency, TF over GST control)"
